Screens as filed in PubChem BioAssay.
In the library only some 3% were active in any assay of this set; here they are far more common.
SENP6 block – SENP6 protease inhibition. inhibition, % at 10 µM. Recombinant SENP6 catalytic domain, aminoluciferin luminescence. actives 1.8% (n = 330,000);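 active = inhibition above about 50% at the single tested dose, limit read from the data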;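 note: plate controls were DMSO wells with enzyme for no effect and DMSO wells lacking enzyme for full effect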
SENP8 block-1 – blocks human SENP8 cleavage of Nedd8 substrate. recombinant SENP8, Nedd8 substrate fluorescence. inhibition, % at 20 µM. actives 0.64% (n = 360,000). AID 602440; in the data active = inhibition mostly above about 40%, no sharp cut-off; inactive = mostly below about 27%
C8 TRAIL sens – sensitizes caspase-8 expressing cells to TRAIL; inhibition (viability loss, TRAIL sensitization), % at 10 µM; actives 1% (n = 360,000); NB7+C8 cells + TRAIL, ATPlite viability luminescence;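 active = compounds causing at least 50% loss of cell viability in the single-dose screen, relative to plate controls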
SENP8 block-2 – inhibitors of human SENP8 protease | AID 2540 | purified SENP8, Z-RLRGG-aminoluciferin cleavage, luminescence | inhibition, % at 10 µM | actives 1.2% (n = 330,000) | Q96LD8; in the data active = inhibition above about 50%
SENP7 block – inhibitors of human SENP7 protease; Q9BQF6; inhibition, % at 5 µM; AID 434973; actives 1.5% (n = 330,000); recombinant SENP7, Z-RLRGG-aminoluciferin luminescence, 40 min;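 active = inhibition above about 50% at the single test dose, limit read from the data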;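 note: plate controls were DMSO with enzyme for no effect and no enzyme buffer wells for full effect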
Target sequence (Q9BQF6 706-1050 limits assumed): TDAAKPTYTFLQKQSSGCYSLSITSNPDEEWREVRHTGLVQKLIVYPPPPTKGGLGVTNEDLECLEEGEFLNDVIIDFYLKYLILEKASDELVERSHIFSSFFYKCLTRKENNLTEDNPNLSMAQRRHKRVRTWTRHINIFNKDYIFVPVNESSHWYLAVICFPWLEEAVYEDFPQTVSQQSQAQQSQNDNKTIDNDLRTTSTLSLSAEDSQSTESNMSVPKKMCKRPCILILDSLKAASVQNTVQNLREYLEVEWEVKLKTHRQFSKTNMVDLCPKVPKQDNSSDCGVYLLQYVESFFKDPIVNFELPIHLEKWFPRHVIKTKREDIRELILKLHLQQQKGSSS
PPC-1+TRAIL kill – compounds killing PPC-1 cancer cells with TRAIL present (potentiator screen, no TRAIL-free arm); actives 0.41% (n = 220,000); PPC-1 cells + TRAIL, ATPLite viability luminescence; AID 1443; cell killing (% activity), % at 4 µM or 5 µM;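 active = cell killing above 50% in the first pass at 4 µM, then a duplicate retest at 5 µM averaging 50% or more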;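 note: plate controls were cells with TRAIL plus DMSO for no effect and medium-only wells lacking cells for full effect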
SENP8 confirm – confirmation of human SENP8 protease inhibitors. shares compounds with SENP7 block. Recombinant SENP8, Z-RLRGG-aminoluciferin luminescence, 60 min. inhibition, % at 12.5 µM. actives 40% (n = 6,200). AID 488912;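 active = mean inhibition across replicates above about 50%, limit read from the data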
SENP6 conf – human SENP6 inhibition, confirmed. actives 58% (n = 6,200). inhibition, % at 12.5 µM. shares compounds with SENP7 block. recombinant SENP6, Z-RLRGG-aminoluciferin luminescence
SENP7 conf – confirmation of human SENP7 protease inhibitors; AID 488917; actives 69% (n = 6,200); shares compounds with SENP7 block; inhibition, % at 12.5 µM; recombinant SENP7, Z-RLRGG-aminoluciferin luminescence, 40 min
Casp3 select – inhibits human caspase-3 in SENP selectivity test | shares compounds with SENP7 block | purified caspase-3, Z-DEVD-aminoluciferin luminescence, 60 min | inhibition, % at 12.5 µM | actives 60% (n = 6,200);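 active = mean inhibition above about 50%, limit read from the data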;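 note: plate controls were enzyme with DMSO for no effect and wells without caspase-3 for full effect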
SENP luc ctr – interferes with luciferase luminescence in SENP counter-screen; shares compounds with SENP7 block; Pre-incubated SENP8/Z-RLRGG-aminoluciferin, luciferase luminescence interference; inhibition, % at 12.5 µM; actives 39% (n = 6,200);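 active = mean inhibition above about 50% when retested at one dose, limit read from the data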;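 note: plate controls were DMSO wells with completed reaction for no effect and substrate without enzyme for full effect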
An asterisk follows results filed as active; x = not tested or not shown.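 Rule for the calls, unless noted: active = mean inhibition above about 50% in the one-dose retest (limit read from the data); inactive = the rest.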

SMILES	SENP6 block	SENP8 block-1	C8 TRAIL sens	SENP8 block-2	SENP7 block	PPC-1+TRAIL kill	SENP8 confirm	SENP6 conf	SENP7 conf	Casp3 select	SENP luc ctr
Cc1nn(CC(=O)NC2CCS(=O)(=O)C2)c(C)c1[N+](=O)[O-] (stereo not given)	-11	12	-5	-2	3	x	x	x	x	x	x
CCOC(=O)Cc1csc(NC(=O)c2ccoc2C)n1	88*	-6	11	74*	89*	5	84*	84*	94*	93*	83*
Nc1nonc1-n1nnc(C(=O)N/N=C/c2ccccc2F)c1CN1CCc2ccccc21	-9	14	12	-2	10	x	x	x	x	x	x
CC(=O)N(c1ccccc1)c1ccccc1[N+](=O)[O-]	x	11	-8	x	x	x	x	x	x	x	x
Cc1cc(Cl)c(O)c(-n2nc3ccccc3n2)c1	27	15	17	20	71*	7	1	12	44	37	4
C=CCn1c(SCn2nnc3ccccc3c2=O)nc2scc(-c3cccs3)c2c1=O	-4	10	4	-1	74*	-7	7	6	2	1	3
Cc1c(NC(=O)c2ccc(NC(=O)C3CC3)cc2)cccc1C(=O)O	53*	8	4	27	57*	x	48	44	77*	15	35
O=C1CC(c2ccc(O)c(O)c2)Oc2cc(O)cc(O)c21 (stereo not given)	-2	-13	-2	2	1	16	x	x	x	x	x
Cc1[nH]n(-c2ccc([N+](=O)[O-])cc2)c(=O)c1C=NCCN1CCN(C(=O)C(C)C)CC1	85*	25	29	62*	78*	20	23	28	39	48	43
Cc1[nH][nH]c(=O)c1C(c1ccc(-c2ccc(Cl)cc2Cl)o1)c1c(C)[nH][nH]c1=O	x	x	x	x	x	33	x	x	x	x	x
Cc1ccc(S(=O)(=O)Nc2ccc(C(=O)NCCCn3ccnc3)cc2)cc1[N+](=O)[O-]	-3	-3	-17	3	8	x	x	x	x	x	x
CC(=O)c1cc2c(=O)c3cc(C)ccc3oc2nc1C	75*	-144	-11	64*	64*	18	44	23	50	56*	10
Cc1ccc(-c2cc(NC(=O)c3ccccc3)on2)cc1	50*	9	9	52*	87*	x	34	43	92*	63*	2
Cn1c(O)c(C=NCC2CCNCC2)c(=O)n(C)c1=O	x	x	x	x	x	10	x	x	x	x	x
COc1ccc(-c2nc(-c3ccc(Br)o3)no2)cc1	49	4	41	25	70*	29	6	12	11	27	9
COc1ccc(NC(=O)COc2nsnc2N2CCOCC2)c(OC)c1	-1	20	-19	-10	-16	x	x	x	x	x	x
Cc1ccccc1-c1noc(-c2cccs2)n1	86*	27	1	78*	85*	30	38	84*	94*	61*	33
CC(=O)c1ccc(-n2nnnc2SCC(=O)NC2CCCCC2)cc1	-23	-3	-14	-5	5	x	x	x	x	x	x
Cc1ccc2c(Cl)c(C(=O)N/N=C/c3cccn3C)sc2c1	39	-5	12	29	84*	29	10	8	-5	11	1
Cc1ccc(N2C(=O)C3C4C=CC(C4)C3C2=O)cc1C (stereo not given)	14	14	5	7	13	13	x	x	x	x	x
O=C(NCc1ccco1)c1ccc2sc([C@@H]3O[C@H](CO)[C@H](O)[C@H](O)[C@H]3O)nc2c1	x	21	-1	x	x	x	x	x	x	x	x
Cc1ccc(NC(=O)c2ccc(Cl)nc2)cc1	-17	16	0	-5	7	19	x	x	x	x	x
O=C(OCc1ccc(Cl)c(Cl)c1)c1ccccn1	80*	8	-13	51*	69*	-14	71*	69*	90*	71*	73*
